# miR-122 inh: activators of miR-122 sensor in Huh7 cells | Huh7 psiCHECK-miR122 Renilla luciferase sensor, 48 h | activation, % at 12.5 µM | 0.14% of 340,000 active | AID 623901;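 active = mean activation of 30% or more, with every replicate also reaching 30%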;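 note: higher luciferase signal means stronger suppression of miR-122 activity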
# Numbers stand for hits; . = inactive. This is one part of a sample in which hits are shown more often than they occur.
SMILES,miR-122 inh
OC(c1cc(C(F)(F)F)nc2c(Cl)cc(Cl)cc12)C1CCCCN1 (stereo not drawn),41
COc1ccccc1CNS(=O)(=O)c1ccc(-c2cc(C)no2)cc1,.
C[C@@H]1CN([C@H](C)CO)S(=O)(=O)c2ccc(-c3ccccc3)cc2O[C@@H]1CN(C)Cc1cccnc1,.
C[C@@H]1CN([C@@H](C)CO)C(=O)c2cc(C#CC3(O)CCCC3)cnc2O[C@@H]1CN(C)C(=O)Cc1ccccc1,.
C[C@H]1CN([C@@H](C)CO)C(=O)c2cc(C#CC3(O)CCCC3)cnc2O[C@H]1CN(C)S(=O)(=O)c1ccc(F)cc1,.
COCC(=O)N(C)C[C@H]1Oc2cc(-c3cncnc3)ccc2S(=O)(=O)N([C@H](C)CO)C[C@H]1C,.
COc1ccc(CN(C)C[C@@H]2Oc3c(NC(=O)C4CCCCC4)cccc3C(=O)N([C@H](C)CO)C[C@H]2C)cc1,.
COCC#Cc1ccc2c(c1)O[C@H](CN(C)C(=O)COC)[C@H](C)CN([C@H](C)CO)S2(=O)=O,.
CO[C@H]1CN(C)C(=O)c2ccc(NS(=O)(=O)c3ccc(C)cc3)cc2OC[C@H](C)N(C)C[C@H]1C,.
C[C@H](CO)N1C[C@H](C)[C@H](CN(C)C(=O)Cc2ccccn2)Oc2cc(-c3ccc(C(=O)N(C)C)cc3)ccc2S1(=O)=O,.
C[C@@H]1CN([C@@H](C)CO)C(=O)c2cccc(NC(=O)Nc3ccc(F)cc3)c2O[C@H]1CN(C)Cc1ccc(C(F)(F)F)cc1,.
CO[C@@H]1CN(C)C(=O)c2cc(NC(=O)Nc3ccccc3)ccc2OC[C@H](C)NC[C@@H]1C,.
COc1ccc(NC(C)=O)cc1S(=O)(=O)Nc1ccc(S(=O)(=O)N2CCCCC2)cc1,.
COc1cccc(NC(=O)N(C)C[C@H]2Oc3cc(-c4cccc(C(=O)N(C)C)c4)ccc3S(=O)(=O)N([C@@H](C)CO)C[C@H]2C)c1,.
O=C(COc1cccc2ccccc12)Nc1nc2ccccc2[nH]1,31.8
COc1ccc(NS(=O)(=O)c2ccc(N3CCOCC3)c(NC(=O)c3ccc(F)cc3)c2)cc1,.
COc1cccc(C#Cc2ccc3c(c2)O[C@H](CN(C)C(C)=O)[C@@H](C)CN([C@@H](C)CO)S3(=O)=O)c1,.
C[C@@H]1CN([C@@H](C)CO)C(=O)c2cc(Br)cnc2O[C@@H]1CN(C)C(=O)CN1CCOCC1,.
C[C@@H]1CN([C@H](C)CO)S(=O)(=O)c2ccc(C#Cc3cccnc3)cc2O[C@@H]1CN(C)C(=O)C1CC1,.
CC(C)Cc1nc2sc3c(=O)[nH]cnc3c2c2c1CCC2,.
CCCN(C)C[C@H]1Oc2cc(Br)ccc2S(=O)(=O)N([C@@H](C)CO)C[C@H]1C,.
Cc1cccc(NC(=O)Nc2ccc3c(c2)C(=O)N(C)[C@H]2CC[C@@H](CC(=O)NCc4ccccc4Cl)O[C@H]2CO3)c1,37
COc1cccc(N2CCN(c3ncnc4c3[nH]c3ccc(F)cc34)CC2C)c1 (stereo not drawn),31.8
C[C@@H]1CN([C@@H](C)CO)C(=O)c2cc(/C=C/c3ccccc3)cnc2O[C@@H]1CN(C)C(=O)C1CCOCC1,.
C[C@H](CO)N1C[C@H](C)[C@H](CN(C)Cc2ccc(C(=O)Nc3ccccc3N)cc2)Oc2ccc(NC(=O)Nc3cccc4ccccc34)cc2CC1=O,.
SMILES,miR-122 inh
CCC(=O)Nc1ccc(C(=O)Nc2cccc(C)n2)cc1,.
COCC(=O)N(C)C[C@H]1Oc2cc(-c3ccc(C#N)cc3)ccc2S(=O)(=O)N([C@H](C)CO)C[C@H]1C,59.1
COCC#Cc1cnc2c(c1)C(=O)N([C@H](C)CO)C[C@@H](C)[C@@H](CN(C)Cc1ccccc1)O2,.
C[C@H]1CN([C@@H](C)CO)C(=O)c2cc(C#CC3CCCC3)cnc2O[C@@H]1CN(C)C(=O)C1CCC1,.
C/C=C/c1cnc2c(c1)C(=O)N([C@H](C)CO)C[C@@H](C)[C@@H](CN(C)C(=O)Cc1cccnc1)O2,.
CO[C@@H]1CN(C)C(=O)c2cc(NC(=O)Nc3ccccc3)ccc2OC[C@H](C)NC[C@H]1C,.
C[C@@H]1CN([C@@H](C)CO)S(=O)(=O)c2ccc(-c3ccncc3)cc2O[C@H]1CN(C)C(=O)Nc1ccc(F)cc1,.
C[C@@H]1CN([C@H](C)CO)C(=O)c2cc(/C=C/c3ccccc3)cnc2O[C@H]1CN(C)C(=O)c1ccncc1,.
COc1cccc(NC(=O)N(C)C[C@@H]2Oc3ncc(C#Cc4ccccc4)cc3C(=O)N([C@H](C)CO)C[C@H]2C)c1,.
C[C@H]1CN([C@@H](C)CO)S(=O)(=O)c2ccc(/C=C/c3ccccc3)cc2O[C@H]1CN(C)C(=O)c1cccnc1,.
C[C@H](CO)N1C[C@H](C)[C@H](CN(C)C)Oc2cc(-c3ccc(C(=O)N(C)C)cc3)ccc2S1(=O)=O,.
COCC(=O)Nc1ccc2c(c1)C(=O)N(C)C[C@H](OC)[C@H](C)CN(C(=O)COC)[C@H](C)CO2,.
CC(C)CC#Cc1cnc2c(c1)C(=O)N([C@H](C)CO)C[C@H](C)[C@H](CN(C)S(=O)(=O)c1ccccc1)O2,.
C/C=C/c1ccc2c(c1)O[C@@H](CN(C)C(=O)c1cccnc1)[C@H](C)CN([C@@H](C)CO)S2(=O)=O,.
O=C(COC(=O)c1ccccc1C(=O)c1ccc(Cl)c([N+](=O)[O-])c1)NC1CCCCCC1,63.3
C[C@@H]1CN([C@@H](C)CO)C(=O)c2cc(C#Cc3cccnc3)cnc2O[C@H]1CN(C)S(C)(=O)=O,.
CC(C)NC(=O)Nc1ccc2c(c1)C(=O)N(C)[C@@H]1CC[C@@H](CC(=O)NCC(F)(F)F)O[C@@H]1CO2,37
CC(=O)N(C)C[C@H]1Oc2cc(C#CC3(O)CCCC3)ccc2S(=O)(=O)N([C@@H](C)CO)C[C@H]1C,.
COc1ccccc1NC(=O)N(C)C[C@H]1Oc2ncc(C#CCC(C)C)cc2C(=O)N([C@H](C)CO)C[C@H]1C,.
CCCNC(=O)C[C@H]1CC[C@H]2[C@@H](COc3ccc(NC(=O)c4cc(F)cc(F)c4)cc3C(=O)N2C)O1,53
COCC#Cc1cnc2c(c1)C(=O)N([C@H](C)CO)C[C@@H](C)[C@H](CN(C)C(=O)Nc1ccc(OC)cc1)O2,.
C[C@@H]1CN([C@@H](C)CO)S(=O)(=O)c2ccc(-c3cncnc3)cc2O[C@H]1CN(C)Cc1cncnc1,.
C/C=C/c1cnc2c(c1)C(=O)N([C@@H](C)CO)C[C@H](C)[C@@H](CN(C)CC1CCOCC1)O2,.
CN1C(=O)c2cc(NC(=O)NCc3ccccc3)ccc2OC[C@@H]2O[C@H](CC(=O)NCC3CCCCC3)CC[C@@H]21,.
CCC(=O)N(C)C[C@H]1Oc2cc(C#Cc3ccccc3)ccc2S(=O)(=O)N([C@@H](C)CO)C[C@H]1C,48.4
SMILES,miR-122 inh
Cc1ccc(S(=O)(=O)Nc2ccc3c(c2)C(=O)N(C)[C@@H]2CC[C@H](CC(=O)NCCc4ccncc4)O[C@@H]2CO3)cc1,45.0
C[C@H]1CN([C@@H](C)CO)C(=O)c2cc(Br)cnc2O[C@@H]1CN(C)C(=O)c1cccnc1,.
C[C@@H]1CN([C@@H](C)CO)C(=O)c2cc(-c3cccc(F)c3)cnc2O[C@H]1CN(C)Cc1cncnc1,.
COc1ccc(NC(=O)N(C)C[C@H]2Oc3ccc(NC(=O)Nc4ccc(C(F)(F)F)cc4)cc3CC(=O)N([C@@H](C)CO)C[C@H]2C)cc1,.
CC(=O)N(C)C[C@H]1Oc2cc(C#CC3CCCCC3)ccc2S(=O)(=O)N([C@@H](C)CO)C[C@H]1C,.
C[C@H]1CN([C@@H](C)CO)C(=O)c2cc(-c3ccc(F)cc3)cnc2O[C@H]1CN(C)Cc1cccnc1,.

# Screens from PubChem BioAssay.
